Measurements from PubChem BioAssay (EPA / NIEHS).
Results filed as inconclusive are left out. Calls of active or inactive are those of the source. The calls were made as follows, unless noted: active = hit-call score of the fitted dose curve at least 0.9, where 1 is the maximum; inconclusive = response in the unintended direction; inactive = score below 0.9.

Tests used:
[1] = read-out: TIMP1, TIMP1 (gene 7076); experiment: LTEA_HepaRG_TIMP1: Life Technologies and Expression Analysis (LTEA) Assay for TIMP1 using HepaRG (AID 2283534; active = hit-call score of the fitted dose curve at least 0.9, where 1 is the maximum; inactive = score below 0.9); conditions: mRNA level, 48 h; actives raise or lower the signal
Outline: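 TIMP1 induction or repression in HepaRG cells after 48 h chemical exposure (eight concentrations, highest 100 uM), assessed by normalized qRT-PCR with bidirectional fitting to DMSO controls.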

[2] = read-out: Tumor necrosis factor receptor 1 (TNFRSF1A), TNFRSF1A (gene 7132); experiment: LTEA_HepaRG_TNFRSF1A: Life Technologies and Expression Analysis (LTEA) Assay for Tumor necrosis factor receptor 1 (TNFRSF1A) using HepaRG (AID 2283535; active = hit-call score of the fitted dose curve at least 0.9, where 1 is the maximum; inactive = score below 0.9); conditions: mRNA level, 48 h; actives raise or lower the signal
Outline: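 Assay uses 48 h chemical treatment of differentiated HepaRG monolayers, tested in duplicate at eight concentrations from 100 uM downward in 0.5% DMSO. mRNA is normalized to ACTB, GAPDH and POLR2A, with induction or suppression fitted relative to vehicle.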

[3] = read-out: Cellular tumor antigen p53 (Homo sapiens) (UniProt P04637); experiment: LTEA_HepaRG_TP53: Life Technologies and Expression Analysis (LTEA) Assay for Tumor Protein P53 (TP53) using HepaRG (AID 2283537; active = hit-call score of the fitted dose curve at least 0.9, where 1 is the maximum; inactive = score below 0.9); conditions: mRNA level, 48 h; actives raise or lower the signal
Outline: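 TP53 transcript measured by qRT-PCR, normalized to three housekeeping genes, after 48 h treatment of human HepaRG cultures with chemicals from 100 uM downward in half-log steps (0.5% DMSO vehicle, serum-free induction medium). Up- or down-regulation fitted against DMSO.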

[4] = read-out: UDP glucuronosyltransferase (UGT1A1), UGT1A1 (gene 54658); experiment: LTEA_HepaRG_UGT1A1: Life Technologies and Expression Analysis (LTEA) Assay for UDP glucuronosyltransferase (UGT1A1) using HepaRG (AID 2283538; active = hit-call score of the fitted dose curve at least 0.9, where 1 is the maximum; inactive = score below 0.9); conditions: mRNA level, 48 h; actives raise or lower the signal
Outline: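 mRNA induction or loss of UGT1A1, by TaqMan qRT-PCR, in duplicate HepaRG wells after 48 h exposure to half-log dilutions topping at 100 uM; DMSO (0.5%) served as baseline.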

[5] = read-out: UDP glucuronosyltransferase (UGT1A6), UGT1A6 (gene 54578); experiment: LTEA_HepaRG_UGT1A6: Life Technologies and Expression Analysis (LTEA) Assay for UDP glucuronosyltransferase (UGT1A6) using HepaRG (AID 2283539; active = hit-call score of the fitted dose curve at least 0.9, where 1 is the maximum; inactive = score below 0.9); conditions: mRNA level, 48 h; actives raise or lower the signal
Outline: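 Measures mRNA change in HepaRG hepatic cells exposed 48 h to chemicals (eight-point, maximum 100 uM, 0.5% DMSO vehicle) in serum-free induction medium. Expression normalized to endogenous controls; DMSO served as negative control and baseline.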

[6] = read-out: X-box binding protein 1 (XBP1), XBP1 (gene 7494); experiment: LTEA_HepaRG_XBP1: Life Technologies and Expression Analysis (LTEA) Assay for X-box binding protein 1 (XBP1) using HepaRG (AID 2283540; active = hit-call score of the fitted dose curve at least 0.9, where 1 is the maximum; inactive = score below 0.9); conditions: mRNA level, 48 h; actives raise or lower the signal
Outline: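 Eight concentrations (half-log, highest 100 uM, 0.5% DMSO) tested in duplicate on HepaRG cells over 48 h in serum-free induction medium; qRT-PCR of XBP1 normalised to ACTB, GAPDH, POLR2A.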

[7] = LTEA_HepaRG_LDH_cytotoxicity: Cytotoxicity Assessment in the Life Technologies and Expression Analysis (LTEA) Assay (AID 2283563);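 as to AC50: LDH activity released into spent culture medium as a marker of cell death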
Outline: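 Spent-medium LDH after 48 h chemical exposure of HepaRG cells in serum-free induction medium; eight concentrations, half-log dilutions from 100 uM, duplicate wells, fitted upward relative to 0.5% DMSO.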

[8] = TOX21_p53_BLA_p2_viability: Viability Assessment in the Tox21 HCT-116 p53 Agonism Beta-lactamase Assay, Phase 2 (AID 2283591);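 also: compound exposure lasted 16 h at 37 °C; actives lower the ATP signal meaning cytotoxicity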
Outline: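 HCT116 p53-bla cells, 4000/well, dosed after 5 h plating (217-fold dilution of DMSO stocks) and incubated 16 h at 37C. Viability taken as cellular ATP by CellTiter-Glo luminescence after 30 min RT; signal loss marks cytotoxicity.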

[9] = TOX21_p53_BLA_p3_viability: Viability Assessment in the Tox21 HCT-116 p53 Agonism Beta-lactamase Assay, Phase 3 (AID 2283593);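 also: cells exposed to compound for 16 h before reading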
Outline: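 HCT116 cells, 4000/well, dosed 5 h after plating by pin transfer (217-fold dilution from DMSO stock) and incubated 16 h at 37C, 5% CO2. Viability read as ATP luminescence with CellTiter-Glo after 30 min at room temperature.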

[10] = molecular target: Cellular tumor antigen p53 (Homo sapiens) (UniProt P04637); experiment: TOX21_p53_BLA_p3_ratio: Tox21 HCT-116 p53 Agonism Beta-lactamase Assay, Ratio, Phase 3 (AID 2283596)
Chain of Cellular tumor antigen p53 (Homo sapiens) (P04637 whole entry, looked up): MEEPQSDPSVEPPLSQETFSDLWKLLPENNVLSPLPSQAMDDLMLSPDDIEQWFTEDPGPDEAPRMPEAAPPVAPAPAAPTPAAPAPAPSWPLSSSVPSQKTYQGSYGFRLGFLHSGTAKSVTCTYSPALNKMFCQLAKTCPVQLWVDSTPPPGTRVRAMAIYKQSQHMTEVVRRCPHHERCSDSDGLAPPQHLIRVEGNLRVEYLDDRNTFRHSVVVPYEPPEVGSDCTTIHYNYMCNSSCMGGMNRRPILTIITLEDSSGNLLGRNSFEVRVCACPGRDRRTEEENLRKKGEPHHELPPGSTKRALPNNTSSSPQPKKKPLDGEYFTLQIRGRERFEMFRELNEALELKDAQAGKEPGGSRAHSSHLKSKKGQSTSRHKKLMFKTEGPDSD
Outline: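 Cells were seeded at 4000/well, rested 5 h at 37C, then dosed with DMSO compound solutions (217-fold dilution) for 16 h. CCF4-AM substrate was loaded for 2 h at room temperature, and the 460/530 nm emission ratio was fitted for gain of signal versus DMSO.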

[11] = TOX21_p53_BLA_p4_viability: Viability Assessment in the Tox21 HCT-116 p53 Agonism Beta-lactamase Assay, Phase 4 (AID 2283597);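 also: hits lower the luminescence signal meaning cytotoxicity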
Outline: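 In this multiplexed secondary endpoint, HCT116 cells (4000 per well, compound at 5 h, 16 h treatment) received CellTiter-Glo after the beta-lactamase read. Luminescence after 30 min RT reflects ATP, and falling signal marks cytotoxicity.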

[12] = molecular target: Cellular tumor antigen p53 (Homo sapiens) (UniProt P04637); experiment: TOX21_p53_BLA_p5_ratio: Tox21 HCT-116 p53 Agonism Beta-lactamase Assay, Ratio, Phase 5 (AID 2283599)
Outline: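 HCT-116 p53-bla cells (4000/well) plated 5 h, dosed with compound (217-fold DMSO dilution) for 16 h at 37 C; CCF4-AM substrate 2 h at room temperature. Activity is the 460/530 nm emission ratio (405 nm excitation), fitted in gain-of-signal direction versus DMSO.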

[13] = molecular target: Cellular tumor antigen p53 (Homo sapiens) (UniProt P04637); experiment: TOX21_p53_BLA_p4_ratio: Tox21 HCT-116 p53 Agonism Beta-lactamase Assay, Ratio, Phase 4 (AID 2283601)
Outline: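 HCT-116 p53 beta-lactamase reporter cells (4000/well) preincubated 5 h, then compound (217-fold dilution of DMSO stock) for 16 h at 37C. CCF4-AM substrate added 2 h at room temperature; 460/530 nm emission ratio fitted upward versus DMSO.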

[14] = Tanguay_ZF_120hpf_MORT_legacy: (Legacy) Oregon State University Tanguay Lab 120 Hour Post-fertilization zebrafish Assay for Mortality (AID 2283633);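 as to AC50: fitted as increase in binary mortality versus DMSO negative control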
Outline: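 Single dechorionated Tropical 5D embryos were held with test chemical (0.64% DMSO final) from 6 to 120 hpf at 28C under foil. Deaths at 24 or 120 hpf were recorded as binary calls, analysed for increase over DMSO controls.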

[15] = Tanguay_ZF_120hpf_AXIS_legacy: (Legacy) Oregon State University Tanguay Lab 120 Hour Post-fertilization zebrafish Assay for Body Axis Malformation (AID 2283635);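 as to AC50: potency for an increased fraction of larvae scored with body axis malformation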
Outline: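 Each dechorionated embryo was exposed alone from 6 hpf, with DMSO at 0.64% (vol/vol) and trimethyltin chloride 5 uM as positive control. Axis malformation was recorded at 120 hpf unless the embryo had died.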

[16] = Tanguay_ZF_120hpf_EYE_legacy: (Legacy) Oregon State University Tanguay Lab 120 Hour Post-fertilization zebrafish Assay for Eye Malformation (AID 2283636);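 also: binary presence or absence of eye malformation scored by brightfield in 120 hpf larvae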
Outline: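 5D wild-type embryos, pronase-dechorionated at 4 hpf; static exposure 6–120 hpf, 28C, dark; DMSO 0.64% final; 5uM trimethyltin chloride positive control. Binary eye-defect scoring at 120 hpf; dead embryos not scored.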

[17] = Tanguay_ZF_120hpf_SNOU_legacy: (Legacy) Oregon State University Tanguay Lab 120 Hour Post-fertilization zebrafish Assay for Snout Malformation (AID 2283637)
Outline: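 Binary brightfield scoring of snout malformation at 120 hpf. Dechorionated 5D wild-type embryos, one per well, static exposure from 6 hpf at 28C, sealed and dark; final DMSO 0.64% (vol/vol), DMSO as baseline; 5uM trimethyltin chloride positive control.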

[18] = read-out: Thyroid Hormone Responsive (THRSP), THRSP (gene 7069); experiment: LTEA_HepaRG_THRSP: Life Technologies and Expression Analysis (LTEA) Assay for Thyroid Hormone Responsive (THRSP) using HepaRG (AID 2283536; active = hit-call score of the fitted dose curve at least 0.9, where 1 is the maximum; inactive = score below 0.9); conditions: mRNA level, 48 h; actives raise or lower the signal
Outline: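 qRT-PCR read-out (Fluidigm TaqMan), housekeeping-normalized (ACTB/GAPDH/POLR2A). HepaRG, 48 h chemical exposure, 8-pt half-log series from 100 uM in 0.5% DMSO, duplicates. Bidirectional curve fit vs 0.5% DMSO baseline.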

Measured: AC50

O=C(O)C1(C(=O)Nc2ccc(Cl)cc2Cl)CC1
active: [5] 79.6 µM | [6] 69.2 µM | [13] 46.1 µM | [15] 10 µM
not listed: [18]
inactive: all other assays above

CC(=O)[C@H]1CC[C@H]2[C@@H]3CCC4=CC(=O)CC[C@]4(C)[C@H]3CC[C@]12C
active: [1] 22.2 µM | [2] 90.6 µM | [4] 37.9 µM | [5] 63.7 µM | [7] 35.8 µM
not listed: [18]
inactive: all other assays above

CCCOC(=O)c1ccc(C(=O)OCCC)nc1
active: [14] 5.38 µM | [15] 0.968 µM
inactive: all other assays above

OB(O)O
not listed: [9] | [18]
inactive: all other assays above

c1ccc2[nH]c(-c3cscn3)nc2c1
active: [4] 25.8 µM
inactive: [1] | [2] | [5] | [6] | [7] | [14] | [15] | [16] | [17]

COCCO
not listed: [8] | [9] | [11] | [13] | [18]
inactive: all other assays above

CCSC(=O)N(CC(C)C)CC(C)C
not listed: [8] | [9] | [18]
inactive: all other assays above

CCCCCOC(=O)COc1cc(N2C(=O)C3=C(CCCC3)C2=O)c(F)cc1Cl
inactive: [1] | [2] | [4] | [5] | [6] | [7] | [14] | [15] | [16] | [17]

O=C(c1ccccc1)C1CCCCC1
not listed: [8] | [9] | [10] | [11] | [12] | [13] | [18]
inactive: all other assays above

CC(C)(C)[C@@H](O)[C@@H](Cc1ccc(Cl)cc1)n1cncn1
active: [4] 6.98 µM | [15] 40.9 µM | [17] 10.5 µM
not listed: [12] | [18]
inactive: all other assays above

CCC(C)OC(=O)N1CCCCC1CCO (configuration not stated)
active: [4] 34.2 µM
not listed: [8] | [10] | [12] | [15] | [18]
inactive: all other assays above

CCCN(CCC)c1c([N+](=O)[O-])cc(C(F)(F)F)c(N)c1[N+](=O)[O-]
active: [4] 6.48 µM | [6] 28.9 µM | [8] 23.1 µM | [9] 44.7 µM | [10] 81.1 µM | [11] 20.7 µM | [12] 67.5 µM | [13] 44.2 µM
not listed: [16] | [18]
inactive: all other assays above

COc1c(Cl)ccc(Cl)c1C(=O)O
inactive: [1] | [2] | [4] | [5] | [6] | [7] | [14] | [15] | [16] | [17]

COc1nc(C)nc(NC(=O)NS(=O)(=O)c2ccccc2OCCCl)n1
inactive: [8] | [10] | [11] | [12] | [13]

CCCCC(CC)CN1C(=O)C2C3C=CC(C3)C2C1=O (configuration not stated)
active: [4] 88.5 µM | [11] 73.3 µM
not listed: [9] | [10] | [18]
inactive: all other assays above
